Screening data: PubChem, National Center for Advancing Translational Sciences (NCATS)
D2 antag: HTS Assay for Allosteric Antagonists of the Human D2 Dopamine Receptor: Primary Screen for Antagonists; D(2) dopamine receptor (Homo sapiens), P14416; HEK293 TREx D2 cells, calcium flux, dopamine EC80; inhibition, % at 10 µM; hit rate 2% among 340,000; AID 485344, 2010; in the data active = inhibition above about 30%; inactive = below that, where a call was filed
Target sequence (P14416 whole entry, looked up): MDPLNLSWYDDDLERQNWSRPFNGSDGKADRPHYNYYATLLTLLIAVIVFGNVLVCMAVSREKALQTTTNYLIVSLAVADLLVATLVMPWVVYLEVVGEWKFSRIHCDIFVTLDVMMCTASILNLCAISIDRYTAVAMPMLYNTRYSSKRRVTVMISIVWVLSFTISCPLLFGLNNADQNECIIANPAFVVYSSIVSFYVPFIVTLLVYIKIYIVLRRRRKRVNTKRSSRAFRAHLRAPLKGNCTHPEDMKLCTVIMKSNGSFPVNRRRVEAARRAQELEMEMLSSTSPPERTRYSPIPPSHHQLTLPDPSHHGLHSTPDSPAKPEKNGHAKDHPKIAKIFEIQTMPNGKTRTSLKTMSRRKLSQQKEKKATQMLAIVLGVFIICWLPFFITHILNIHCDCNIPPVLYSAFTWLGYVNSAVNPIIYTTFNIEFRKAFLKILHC
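Dopamine at EC80 is the agonist stimulus; test compounds precede it by 180 s. Calcium flux read kinetically in a force-coupled, inducible HEK293 T-REx D2 cell line.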
D2 ag-1: Beta-Arrestin HTS for Positive Allosteric Modulators of the Human D2 Dopamine Receptor: Agonists; activation, % (test concentration not listed); DiscoveRx PathHunter D2 beta-arrestin, luminescence, 90 min; 100% = 57 uM dopamine signal; hit rate 0.084% among 360,000; in the data active = activation above about 40%; inconclusive = between about 15% and that limit
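DiscoveRx PathHunter D2 beta-arrestin cells (2,100/well) attached overnight, then compound-stimulated 90 min at 37 C in HBSS/10 mM HEPES/0.1% Tween-20 buffer; beta-galactosidase complementation read by luminescence after 1 h at ambient temperature. Dopamine 57 uM final (EC100) as control.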
D2 PAM-1: Beta-Arrestin HTS for Positive Allosteric Modulators of the Human D2 Dopamine Receptor: Potentiators | D(2) dopamine receptor (Homo sapiens), P14416 | AID 624464, 2012 | potentiation, % (test concentration not listed) | DiscoveRx D2 beta-arrestin cells, luminescence, 90 min; 100% = 57 uM dopamine signal | hit rate 0.23% among 360,000; in the data active = potentiation above about 50%; inconclusive = mostly about 30% to 49%
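D2 cells co-treated with compound plus 50 nM dopamine (EC20) for 90 min at 37 deg C to detect potentiation. Beta-arrestin recruitment was read as enzyme-fragment luminescence after 1 h at ambient temperature. Full response was set by 57 uM dopamine.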
D2 ag-2: HTS Assay for Allosteric Agonists of the Human D2 Dopamine Receptor: Primary Screen for Agonists; hit rate 0.53% among 340,000; activation, % at 2 µM; AID 485358, 2010; HEK293 T-REx D2 cells, calcium flux agonist mode;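 active = activation over 3 SD above normal in the single-dose calcium agonist read, cut at about 30% in these data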
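HEK293 Trex D2 cells, tetracycline-induced, o/n 30 C 5% CO2; no-wash Ca dye, RT 30–90 min; 10-cycle baseline, 23 nl cpd added, kinetic Ca read 180 s; agonist hits = positive Ca response.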
D2 PAM-2: HTS Assay for Positive Allosteric Modulators of the Human D2 Dopamine Receptor: Primary Screen for Potentiators; potentiation, % at 10 µM; HEK293 T-REx D2, calcium flux, EC20 dopamine potentiation; AID 485347, 2010; hit rate 0.34% among 340,000;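 active = potentiation over 3 SD above the plate norm, cut at about 30% in these data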
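Cells plated with tetracycline inducer and held overnight at 30 C; calcium dye loaded 30–90 min at room temperature; baseline taken, compound added and read 180 s; EC20 dopamine then added and read 180 s.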
D3 arrestin ag: qHTS of D3 Dopamine Receptor Agonist: D3 Dopamine Receptor B-arrestin Agonist Confirmatory Assay; shares compounds with D2 ag-2; DiscoveRx D3 beta-arrestin cells, luminescence, 90 min; Potency, µM (highest dose often 76.9 µM), usual class: activators; hit rate 4% among 2,300; note: nearly all actives have a fitted effect of over 70% in size
D2 ag-3: qHTS of D3 Dopamine Receptor Agonist: D2 Dopamine Receptor B-arrestin Agonist Counterscreen; Potency, µM (top dose mostly 76.9 µM), actives largely listed as activators; hit rate 5.9% among 2,300; shares compounds with D2 ag-2; DiscoveRx PathHunter D2 beta-arrestin, luminescence, 90 min; response scale: percent relative to full dopamine signal; note: nearly all actives have a fitted effect of over 70% in size
Large screens that a line does not name were inactive (follow-up assays come after a bar, where shown). In the library only some 2.4% were active in any assay of this set; here they are far more common. Unless noted, calls come from the whole dose curve; as a rule, active = well fitted activation curve with a large enough effect; inconclusive = small, poorly fitted or top-dose-only effect; inactive = flat fitted curve, though single readings scatter.

CCC(=O)N1CCc2cc(S(=O)(=O)NCCC(=O)Nc3ccc(OC)c(Cl)c3)ccc21	none (no result: D2 antag, D2 ag-1, D2 PAM-1)
O=C(CSc1nc2c([nH]c3ccccc32)c(=O)n1-c1ccccc1)N1CCCC1	none (no result: D2 antag, D2 ag-1, D2 PAM-1)
COc1ccc(C2C(C(=O)Nc3cccnc3)=C(C)Nc3nc(SCc4ccccc4)nn32)cc1 (stereo unspecified)	none (no result: D2 antag, D2 ag-1, D2 PAM-1)
O=C1C2CCCN2C(=O)N1CCCCN1CCN(c2cccc(Cl)c2)CC1 (stereo unspecified)	D2 antag 79.6, D2 ag-2 65.8 | D3 arrestin ag inactive | D2 ag-3 inactive
O=C(COC(=O)C1CCN(S(=O)(=O)c2ccccc2)CC1)NCCc1ccccc1	none | D3 arrestin ag inactive | D2 ag-3 inactive
Cc1ccc(CSc2ccc3nnc(CCNS(=O)(=O)c4ccc(C)cc4)n3n2)cc1	none (no result: D2 antag, D2 ag-1, D2 PAM-1)
COC(=O)[C@H]1[C@H](c2ccccc2)[C@H](C(=O)OC)O[C@H]1c1ccccc1	none (no result: D2 antag, D2 ag-2, D2 PAM-2)
CN1CC2=Cc3ccccc3OC23Oc2ccccc2C=C3C1	D2 antag 64.2, D2 ag-2 58.6 | D3 arrestin ag inactive | D2 ag-3 inactive
Oc1ccc(C2CNCc3sccc32)cc1O (stereo unspecified)	D2 antag 95.8, D2 ag-1 63.0, D2 PAM-1 70.7, D2 ag-2 84.2 | D3 arrestin ag 3.55µM | D2 ag-3 2.82µM
COc1ccccc1-c1cc(C(=O)NCc2ccc(Cl)cc2)no1	none (no result: D2 antag, D2 ag-2, D2 PAM-2)
O=C(CN1CCN(c2ccccc2F)CC1)c1ccc2cc[nH]c2c1	none | D3 arrestin ag inactive | D2 ag-3 inactive
CCOc1ccc(NC(=O)CCN2CCN(c3ccccc3OC)CC2)cc1	D2 antag 61.5 | D3 arrestin ag inactive | D2 ag-3 inactive
CC(CCc1ccccc1)NCC(O)c1ccc(O)c(C(N)=O)c1 (stereo unspecified)	D2 antag 67, D2 ag-2 72 | D3 arrestin ag inactive | D2 ag-3 inconclusive
CC(=O)c1cc2c(C)c(C(=O)c3ccccc3)oc2cc1O	D2 ag-2 36 | D3 arrestin ag inactive | D2 ag-3 inactive
Nc1cccc(C#Cc2ccc3c(=O)c4ccccc4oc3c2)c1	none | D3 arrestin ag inactive | D2 ag-3 inactive
COc1cccc(OC)c1OCC(O)CN1CCN(c2ccccc2)CC1 (stereo unspecified)	D2 antag 115, D2 ag-1 inconclusive, D2 ag-2 78 | D3 arrestin ag inconclusive | D2 ag-3 inconclusive
CCCN(CCC)CCNC(=O)CCC(=O)Nc1ccc2nc(N3CCN(C)CC3)cc(C)c2c1	none | D3 arrestin ag inactive | D2 ag-3 inactive
COc1ccc(S(=O)(=O)N(CC(=O)Nc2ccc(F)c(Cl)c2)c2ccc(C)cc2)cc1OC	none (no result: D2 antag, D2 ag-1, D2 PAM-1)
CCOc1ccc(CNC(=O)C2CCN(S(=O)(=O)N3CCCCC3)CC2)cc1	none (no result: D2 antag, D2 ag-1, D2 PAM-1)
CCN(CC(N)=O)S(=O)(=O)c1ccc(F)cc1	none
CCc1cccc(CC)c1NC(=S)NCCc1ccc(O)c(O)c1	D2 ag-2 36.4 | D3 arrestin ag 39.8µM | D2 ag-3 inconclusive
COc1ccc(-c2nc3ccc([N+](=O)[O-])cc3[nH]2)cc1	none
O=C(CC1SCCNC1=O)Nc1cc(Cl)cc(Cl)c1 (stereo unspecified)	none (no result: D2 antag, D2 ag-2, D2 PAM-2)
O=C(c1ccc2c(c1)OCO2)N1CCCC(c2ccccc2)C1 (stereo unspecified)	D2 antag 54.6 | D3 arrestin ag inactive | D2 ag-3 inactive
COc1ccc(NC(=O)NCCCN2CCN(c3ccccc3F)CC2)cc1	D2 antag 91.5, D2 ag-2 82.0 | D3 arrestin ag inconclusive | D2 ag-3 inactive
O=C(NC(=S)N1CCN(Cc2ccccc2)CC1)c1ccco1	D2 ag-2 69.9 | D3 arrestin ag inactive | D2 ag-3 inactive
O=C(CCN1CCN(c2ccccc2)CC1)Nc1nccs1	D2 antag 92.6, D2 ag-2 70.5 | D3 arrestin ag inactive | D2 ag-3 inactive
O=C(C[n+]1cccc(CNC(=O)c2ccc(OC(F)F)cc2)c1)Nc1ccc(F)cc1	none
CC(C)Oc1ccc(CNC(=O)CCCn2c(=O)c3cccn3c3ccccc32)cc1	none (no result: D2 antag, D2 ag-1, D2 PAM-1)
CCOC(=O)c1sc(NC(=S)NC(=O)c2ccco2)nc1C	none
Oc1ccc(Cl)cc1C=NCCc1ccccc1	D2 ag-2 43.4 | D3 arrestin ag inconclusive | D2 ag-3 inactive
O=S(=O)(NC1CCN(S(=O)(=O)c2c(F)cccc2F)C1)c1ccc2c(c1)OCCO2 (stereo unspecified)	none (no result: D2 ag-1, D2 PAM-1) | D3 arrestin ag inactive | D2 ag-3 inactive
O=C(Nc1ccccc1F)C(Cc1ccccc1)N1Cc2ccccc2C1=O (stereo unspecified)	none (no result: D2 antag, D2 ag-1, D2 PAM-1)
Nc1c(C(=O)CSc2n[nH]c(-c3ccccc3)n2)c(=O)[nH]c(=O)n1C1CC1	D2 ag-1 inconclusive, D2 ag-2 65.7 | D3 arrestin ag inactive | D2 ag-3 inactive
Cc1cccc(C(=O)NC(=S)NNC(=O)c2ccc(Cl)cc2)c1	D2 ag-2 74.7 | D3 arrestin ag inactive | D2 ag-3 inactive
O=C1C=C(c2ccc3ncccc3c2)C[C@@H](c2ccc(Cl)cc2)C1	none
C[C@@H]1NC(=O)c2cc([N+](=O)[O-])cc(I)c2OCC[C@@H](C(N)=O)NC(=O)[C@H](CCCCN)NC1=O	none
O=C(CSc1nncn2c1cc1sccc12)Nc1ccc(Br)cc1F	none (no result: D2 antag, D2 ag-1, D2 PAM-1)
CC1CC1C(=O)Nc1ccc(S(=O)(=O)N2CCCCC2)cc1 (stereo unspecified)	none (no result: D2 antag, D2 ag-2, D2 PAM-2) | D3 arrestin ag inactive | D2 ag-3 inactive
CCOc1ccc(NC(=O)c2c[nH]n3c(=O)cc(C4CCN(C(=O)OC(C)(C)C)CC4)nc23)cc1	none | D3 arrestin ag inactive | D2 ag-3 inactive
CCn1cc(C(=O)NCCc2ccc(OC)c(OC)c2)c(=O)c2cc(S(=O)(=O)N3CCOCC3)ccc21	none
O=C(NCCOCCn1c(=O)oc2ccccc21)Nc1ccc(Cl)cc1	none (no result: D2 antag, D2 ag-1, D2 PAM-1, D2 PAM-2)
COc1ccccc1Cc1nc2ccccc2nc1SCC(=O)N1CCN(c2ccccc2)CC1	none (no result: D2 antag, D2 ag-1, D2 PAM-1)
COc1ccc(-n2ncc3c(NC(C)(C)CO)ncnc32)cc1	none (no result: D2 antag, D2 ag-1, D2 PAM-1)
